# KCNQ2 block: blocks the rat KCNQ2 potassium channel | CHO-K1 KCNQ2, FluxOR thallium flux, 20 min; hits give low values | 1.1% of 310,000 active | B-score at 10 µM | AID 2156;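 active = fluorescence ratio B-score at most minus 3 library SDs, with starting brightness B-score within 2 library SDs, cut at about -5.5 in these data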
# Target sequence (O88943 whole entry, looked up): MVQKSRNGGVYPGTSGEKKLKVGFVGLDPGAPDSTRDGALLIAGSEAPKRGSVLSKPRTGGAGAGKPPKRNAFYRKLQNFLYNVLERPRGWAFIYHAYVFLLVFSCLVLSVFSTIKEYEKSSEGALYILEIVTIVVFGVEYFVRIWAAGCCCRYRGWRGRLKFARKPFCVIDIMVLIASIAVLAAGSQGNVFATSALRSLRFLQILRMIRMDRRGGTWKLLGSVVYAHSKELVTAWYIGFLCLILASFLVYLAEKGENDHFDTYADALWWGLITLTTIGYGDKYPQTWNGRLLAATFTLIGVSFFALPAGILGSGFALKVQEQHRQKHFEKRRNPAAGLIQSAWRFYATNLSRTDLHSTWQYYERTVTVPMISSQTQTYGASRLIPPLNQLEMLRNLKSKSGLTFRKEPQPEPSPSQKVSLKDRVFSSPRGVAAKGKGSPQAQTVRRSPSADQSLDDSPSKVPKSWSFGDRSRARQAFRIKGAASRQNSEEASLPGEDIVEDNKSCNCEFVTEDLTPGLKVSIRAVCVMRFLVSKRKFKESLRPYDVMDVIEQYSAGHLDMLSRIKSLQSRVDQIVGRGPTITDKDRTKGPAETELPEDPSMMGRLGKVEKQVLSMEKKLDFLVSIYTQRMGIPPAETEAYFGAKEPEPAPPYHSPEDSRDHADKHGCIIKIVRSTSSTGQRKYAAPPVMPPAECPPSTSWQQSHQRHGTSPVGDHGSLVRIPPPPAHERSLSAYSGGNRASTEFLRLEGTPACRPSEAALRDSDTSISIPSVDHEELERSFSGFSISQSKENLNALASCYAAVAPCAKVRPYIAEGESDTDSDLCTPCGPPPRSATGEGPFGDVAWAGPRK
# KCNQ2 pot: KCNQ2 (rat) channel potentiation; O88943; CHO-K1 KCNQ2, FluxOR thallium flux fluorescence; hits give high values; B-score at 10 µM; 0.54% of 310,000 active;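 active = fluorescence ratio B-score at least 3 SD of library B-scores, with initial fluorescence B-score within 3 of them, cut at about 5.3 in these data; same plate scores as AID 2156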;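 also: B-score of peak minus minimum over baseline fluorescence ratio after K+ and Tl+ stimulus; positive B-score means potentiation of KCNQ2 with more thallium influx and brighter signal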
# * hit, by the source's call; i = inactive; / = no result shown. A selection: hits, their analogues and other compounds. The true share with any hit is near 1.6%.
SMILES,KCNQ2 block,KCNQ2 pot
Nc1n[nH]c(CO)n1,i,0.78
Nc1cc2c(cc1[N+](=O)[O-])OCCOCCOCCO2,i,0.57
Nc1cc(Cl)ccc1N1CCCCCC1,i,/
CCOC(=O)c1ccccc1NC(=O)CSc1nnc(COc2ccccc2)n1CC,-6.4*,-6.4
O=S(=O)(CCc1ccncc1)c1ccc(Cl)cc1,i,/
CCN(CC)S(=O)(=O)c1cc(OC)ccc1N=Nc1ccc(O)c2ncccc12,i,2
COC(C(=O)Nc1ccnn1C1CCN(C(=O)c2ccc(C=O)cc2)CC1)c1ccccc1 (centres undefined),i,/
CCOc1ccc(CN2CCCC(CO)(Cc3ccccc3F)C2)cc1 (centres undefined),i,0.61
CC(C)(C)c1ccc(NC(=O)NC2CCCc3ccccc32)cc1 (centres undefined),i,/
COC(=O)c1ccc(COc2ccccc2OC)o1,i,0.51
O=C(COc1cccc(Br)c1)N/N=C1\CCCc2ccccc21,i,/
COCCSc1ccccc1C(=O)Nc1nnc(COC)s1,i,/
CCn1c(=O)c(C(=O)NCc2cccnc2)c(O)c2ccccc21,i,1.1
Cc1ccc(-n2nnc(-c3ccnc4ccccc34)n2)cc1,i,1.6
Cc1sc(N)nc1-c1ccc(Oc2ccccc2)cc1,i,/
Cc1ccc(C)c(NCC(=O)c2ccc(Cl)cc2)c1,i,/
O=C(NCc1cccnc1)c1cc2nc(-c3ccc4c(c3)OCO4)cc(C(F)(F)F)n2n1,i,0.51
O=C(CSc1nnc(Cc2cccs2)n1Cc1ccco1)Nc1ccc(Br)cc1,-6.7*,-6.7
Cc1nnc(SC/C=C/c2ccccc2)n(N)c1=O,i,1.5
O=C(CSc1nc2[nH]ncc2c(=O)[nH]1)Nc1cccc(Cl)c1,i,/
O=C1CC(c2cccc(Cl)c2)CC(O)=C1C=NC1CCCC1 (centres undefined),-6.8*,-6.8
Cc1c(Cl)cccc1NC(=S)N(Cc1cccnc1)Cc1ccccc1Cl,i,/
CCOC(=O)C(Cc1ccccc1)C(=O)Nc1cccc2ccccc12 (centres undefined),-5.8*,-5.8
c1ccc2c(c1)nc(NCc1ccc3c(c1)OCO3)n2CCN1CCOCC1,i,/
CCOC(=O)CSC1=NC(=O)/C(=C/c2ccc(OC)cc2)S1,i,/
SMILES,KCNQ2 block,KCNQ2 pot
COc1ccc2c(C)c(C(=O)N3CCN(Cc4ccccc4)CC3)oc2c1,-6.2*,-6.2
COc1ccccc1C(c1nnnn1CCc1ccccc1)N1CCN(c2ccccc2)CC1 (centres undefined),i,/
CCN(CC)S(=O)(=O)c1cc(NC(=O)CN2C(=O)NC3(CCCc4ccccc43)C2=O)ccc1C (centres undefined),-5.8*,-5.8
COc1ccccc1C(=O)C1CCCN(C(=O)c2ccccn2)C1 (centres undefined),i,/
COc1cccc(-c2nc(CS(=O)(=O)CC(=O)NCc3ccccc3)c(C)o2)c1,-5.9*,-5.9
COC(=O)c1ccc2c(=O)n(CCCCCC(=O)N3CCN(c4ccccc4)CC3)c(=O)[nH]c2c1,i,0.02
CCn1ccnc1CN(C)Cc1cn(-c2cc(C)ccc2C)nc1-c1ccccc1,-8.2*,-8.2
O=C(/C=C/c1cccs1)N1CCC2(CC1)Oc1ccc(Cl)cc1C(=O)C21CC(c2cccnc2)=NO1 (centres undefined),-6.8*,-6.8
O=S(=O)(Nc1nc2c(s1)CCCC2)c1ccc2ccccc2c1,i,0.15
O=C(NC1CCCC1)C(c1ccncc1)N(C(=O)Cc1cccs1)c1cccc(F)c1 (centres undefined),i,/
N#CC1=C(SCC(=O)c2ccccc2)NC2=C(C(=O)CCC2)C1c1ccco1 (centres undefined),i,1.6
CCOC(=O)C1=C(C)N(c2ccccc2)C(=O)/C1=C\c1ccco1,-6*,-6
Cc1ccc(NC(=O)c2cc(S(=O)(=O)N3CCCCC3)c[nH]2)cc1C,i,0.43
Cc1nc(NC(=O)CSc2nnc(-c3ccc4c(c3)OCO4)o2)c(Cl)cc1Cl,i,18*
Cc1ccc2oc(C(=O)N(C)Cc3ccon3)c(C)c2c1,i,1.3
O=C(c1cccs1)c1no[n+]([O-])c1C(=O)c1cccs1,-14*,-14
c1ccc(CN2c3ccccc3-c3nc4ccccc4n3C2c2ccccn2)cc1 (centres undefined),i,/
Cc1ccc(S(=O)(=O)NC(CC(C)C)C(=O)Oc2ccc3c4c(c(=O)oc3c2)CCC4)cc1 (centres undefined),-7.9*,-7.9
O=C(Nc1ccccn1)c1cccc(S(=O)(=O)N2CCc3ccccc3C2)c1,i,/
